Data as given in PubChem BioAssay (NCI).
About 79,000 compounds went through this panel and 15% of them were active in at least one assay; those are over-represented in the sample as a whole. Unmarked numbers belong to inactive results. Active and inactive are the calls of the source. Rule as the data show it: active = growth inhibition above about 70%; inactive = the rest.

Columns and labels:
[1] = NCI Yeast Anticancer Drug Screen. Data for the rad50 strain (AID 155);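 also: 0% = growth of vehicle-only cultures of the same strain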; conditions: S. cerevisiae rad50 strain growth inhibition, active compounds read high
Outline: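 Vehicle-treated cultures provide the reference for the growth inhibition reported for compound-exposed, repair-deficient yeast.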

[2] = NCI Yeast Anticancer Drug Screen. Data for the mec2-1 strain (AID 157); conditions: S. cerevisiae mec2-1 strain, active compounds read high
Outline: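 mec2-1 yeast strain, carrying an alteration in DNA damage repair or cell cycle control, was exposed to compounds; growth inhibition was measured relative to vehicle-treated controls.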

[3] = NCI Yeast Anticancer Drug Screen. Data for the sgs1 mgt1 strain (AID 161);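 also: 0% = growth of cultures given vehicle only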; conditions: S. cerevisiae sgs1 mgt1 strain, active compounds read high
Outline: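 Compounds are added to genetically altered yeast, and growth is compared with cultures given vehicle alone to give percent inhibition.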

[4] = NCI Yeast Anticancer Drug Screen. Data for the cln2 rad14 strain (AID 165);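 also: 0% = growth equal to vehicle treated cultures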; conditions: S. cerevisiae cln2 rad14 strain, active compounds read high
Outline: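 Yeast carrying cln2 and rad14 alterations (cell cycle control and DNA damage repair) were exposed to compounds. Growth inhibition was measured against vehicle-treated controls.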

[5] = NCI Yeast Anticancer Drug Screen. Data for the bub3 strain (AID 167); conditions: S. cerevisiae bub3 mutant strain, active compounds read high
Outline: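 Mutant yeast screening strain plus compound; vehicle-treated cultures serve as the 0% inhibition reference.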

[6] = NCI Yeast Anticancer Drug Screen. Data for the mlh1 rad18 strain (AID 175); conditions: S. cerevisiae mlh1 rad18 strain growth inhibition, active compounds read high
Outline: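 Growth inhibition of the yeast strain was measured after compound exposure and expressed relative to vehicle-treated controls. The strain carries defined defects in DNA damage repair.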

[7] = at 5.0 µM (retest, dose inferred, filed as 0.5)
[8] = at 50.0 µM (retest, dose inferred, filed as 5.0)

| SMILES | growth inhibition [1, 7] | growth inhibition [1, 8] | growth inhibition ([1]; at 50.0 µM) | growth inhibition [2, 7] | growth inhibition [2, 8] | growth inhibition ([2]; at 50.0 µM) | growth inhibition [3, 7] | growth inhibition [3, 8] | growth inhibition ([3]; at 50.0 µM) | growth inhibition [4, 7] | growth inhibition [4, 8] | growth inhibition ([4]; at 50.0 µM) | growth inhibition [5, 7] | growth inhibition [5, 8] | growth inhibition ([5]; at 50.0 µM) | growth inhibition [6, 7] | growth inhibition [6, 8] | growth inhibition ([6]; at 50.0 µM) |
| --- | --- | --- | --- | --- | --- | --- | --- | --- | --- | --- | --- | --- | --- | --- | --- | --- | --- | --- |
| Nc1nc(N)c(-c2cccc(C(F)(F)F)c2)c(Cc2cccc(C(F)(F)F)c2)n1 | -2% | 98% (active) | 99.6% (active) | 14% | 98% (active) | 99.3% (active) | -1% | 98% (active) | 99.3% (active) | 24% | 91% (active) | 98.9% (active) | -4% | 95% (active) | 99.2% (active) | 0% | 99% (active) | 99.6% (active) |
| CN(C)CCNc1ccc2nnn3c4ccc(O)cc4c(=O)c1c23 | 32% | 51% | 12.1% | -3% | -4% | -3.1% | 12% | 23% | -6.05% | 19% | 32% | 25.4% | 18% | 32% | -0.1% | 27% | 15% | 33.8% |
| COC(=O)/C=N/O | -17% | 7% | -19.4% | -9% | -6% | -6.9% | -5% | -4% | 8.85% | 7% | -1% | 0.85% | -19% | -1% | -14.9% | -2% | -6% | 36.3% |
| O=C(O)/C=C/CCC1SCC2NC(=O)NC21 (configuration not stated) | 96% (active) | 96% (active) | 80.3% (active) | 98% (active) | 97% (active) | 84.2% (active) | 96% (active) | 96% (active) | 88.3% (active) | 94% (active) | 95% (active) | 84% (active) | 97% (active) | 97% (active) | 87.5% (active) | 96% (active) | 96% (active) | 83% (active) |
